Data: PubChem BioAssay (NCATS)
Records with an inconclusive call do not appear. A number with no mark means an inactive call. Calls of active or inactive are those of the source. Calls come from the whole dose curve; as a rule, active = well fitted inhibition curve with a large enough effect; inconclusive = small, poorly fitted or top-dose-only effect; inactive = flat fitted curve, though single readings scatter.

system: astro; assay: Drug repurposing screens with cells derived from glioblastoma tumor samples (AID 1345199); settings: viability, ATP luminescence, 48 h; series mostly up to 45.9 µM; activity, negative = cell killing: at the top concentration; note: nearly all actives have a fitted effect of over 40% in size
Protocol: CD133+ cells were isolated from GBM patient biopsies and cultured as neurospheres. Neurospheres from four patients were used to screen the NCATS pharmaceutical collection (NPC) library of approved drugs and bioactive compounds. […] The neurospheres were incubated with drugs for 48 hours in 1536-well format, then assayed with an ATP content cell viability assay. […] These hits were cherry picked to confirm activity in the four original GBM lines screened plus three other slower growing GMB lines (unable to yield enough cells for a full primary screen). Variable activities of the confirmed primary hits in the different GBM patient lines were observed. The patient line 206 responded to the greatest number of compounds and line 923 responded to the least amount of active compounds.
% is set by controls: 0 for no effect and ±100 for the full control effect; potency is the fitted concentration of half-maximal effect.

Structure (SMILES) | activity, negative = cell killing | Potency
CCCCCCCC/C=C\CCCCCCCC(=O)NCc1ccc(O)c(OC)c1 | -29.5% | –
CCN1CCC[C@H]1CNC(=O)c1c(O)c(Cl)cc(Cl)c1OC | -14.6% | –
NC(=Nc1ccccc1)Nc1ccccc1 | – | inactive
NCCCNCCSP(=O)(O)O | -5.67% | –
COC(=O)[C@H]1[C@H]2C[C@@H]3c4[nH]c5cc(OC)ccc5c4CCN3C[C@H]2C[C@@H](OC(=O)c2cc(OC)c(OC)c(OC)c2)[C@@H]1OC | -28.7% | –
OC(CCN1CCCCC1)(c1ccccc1)C1CCCCC1 (stereo not given) | -20.7% | –
CN(C)[C@@H]1C(=O)C(C(N)=O)=C(O)[C@@]2(O)C(=O)C3=C(O)c4c(O)ccc(Cl)c4[C@@H](O)[C@H]3C[C@@H]12 | -18.2% | –
NC(=O)c1ncn([C@@H]2O[C@H](CO)[C@@H](O)[C@H]2O)c1O | 1.07% | –
O=c1[nH]c(=O)n([C@H]2C[C@H](O)[C@@H](CO)O2)cc1Br | -22.2% | –
CCn1nc(C(=O)O)c(=O)c2cc3c(cc21)OCO3 | -16.1% [at 21.2 µM] | –
CC(N=C(NC#N)Nc1ccncc1)C(C)(C)C (stereo not given) | -9.79% | –
COc1ccc(CCN(C)CCCC(C#N)(c2cc(OC)c(OC)c(OC)c2)C(C)C)cc1OC (stereo not given) | -14.2% | –
CCCCOCCOCCOCc1cc2c(cc1CCC)OCO2 | – | inactive
O=C(O)CCCCCCCC(=O)O | -7.79% | –
NC(Cc1ccc(Cl)cc1)C(=O)O (stereo not given) | -11.9% | –
CCOC(=O)C1=C(C)NC(C)=C(C(=O)OC)C1c1cccc([N+](=O)[O-])c1 (stereo not given) | -21.6% | –
O=C(O)CN(CCN(CC(=O)O)CC(=O)O)CCN(CC(=O)O)CC(=O)O | -18.4% | –
CN/C(=C\[N+](=O)[O-])NCCSCc1ccc(CN(C)C)o1 | -12.2% | –
NC/C=C/C(=O)O | -1.88% | –
COc1ccc2c(c1OC)C(=O)O[C@@H]2[C@H]1c2c(cc3c(c2OC)OCO3)CCN1C | -13.2% | –

Structure (SMILES) | activity, negative = cell killing | Potency
O=C1CC2(CCCC2)CC(=O)N1CCCCN1CCN(c2ncccn2)CC1 | -8.51% | –
Cc1ccc(/C(=C\CN2CCCC2)c2ccccn2)cc1 | -20.2% | –
CCCCCN(CCCCC)C(=O)C(CCC(=O)O)NC(=O)c1ccc(Cl)c(Cl)c1 (stereo not given) | -20.7% | –
CCCCNc1ccc(C(=O)OCCN(C)C)cc1 | -23.2% [at 21.2 µM] | –
CNC1(C)C2CCC(C2)C1(C)C (stereo not given) | 1.01% | –
CCOC(=O)C1=C(C)NC(C)=C(C(=O)OC)C1c1cccc(Cl)c1Cl (stereo not given) | -20.9% | –
C[N+](C)(C)CCOC(N)=O | -13% | –
Cc1ccc(S(=O)(=O)NC(=O)NN2CCCCCC2)cc1 | -0.811% | –
Cc1cccc(C)c1NC(=O)C(C)N (stereo not given) | -8.75% [at 21.2 µM] | –
CCN(CC)CCOCCOC(=O)C1(c2ccccc2)CCCC1 | – | 35.5 µM (active)
Cc1ccc(=O)n(-c2ccccc2)c1 | -11.9% | –
C(=C\c1ccccc1)/CN1CCN(C(c2ccccc2)c2ccccc2)CC1 | -15.5% [at 21.2 µM] | –
c1cnc(N2CCN(Cc3ccc4c(c3)OCO4)CC2)nc1 | -7.06% | –
C[C@]12C=CC(=O)C=C1CC[C@H]1[C@@H]3C[C@@H](O)[C@](O)(C(=O)CO)[C@@]3(C)C[C@H](O)[C@@]12F | -9.38% | –
Cc1nc2sccn2c(=O)c1CCN1CCC(=C(c2ccc(F)cc2)c2ccc(F)cc2)CC1 | – | 20 µM (active)
CN(C)C(=O)Oc1cccc([N+](C)(C)C)c1 | -10.3% | –
CN(C)CCN(Cc1cccs1)c1ccccn1 | -19.2% | –
CN(C)CCOC(=O)COc1ccc(Cl)cc1 | -10.1% [at 21.2 µM] | –
CCN(CC)CCNC(=O)c1cc(S(C)(=O)=O)ccc1OC | -11.9% [at 21.2 µM] | –
NS(=O)(=O)c1cc2c(cc1Cl)NC(C1CC3C=CC1C3)NS2(=O)=O (stereo not given) | -7.59% | –
